# Activity calls are given as the source filed them. Calls follow the shape of the dose curve; as a rule, active = well fitted curve in the direction sought with a large enough effect; inconclusive = small, poorly fitted or top-dose-only effect, or effect the other way, or another doubt; inactive = no such curve, though single readings can be large or run the other way.
# Test: Inducers of the Endoplasmic Reticulum Stress Response (ERSR) in human glioma: Validation (AID 504836); also: 0% is about no effect
# Settings: human glioma cells, ER stress response reporter; series mostly up to 38.3 µM; activation: at the top concentration
# Text: Primary protein unfolding takes place for many diseases, including diabetes and hypoxia, , and triggers a reaction in the cells called ER stress response (ERSR). ). ERSR is designed as a repair mechanism, but ultimately leads to cell death via apoptosis if conditions triggering protein unfolding persist (1). The molecular clue to ERSR activation is the enhancement of the expression of key molecular chaperones, including the glucose regulated protein (GRP) 78. GRP78 is the main sensor for protein folding and the main actuator of the ERSR.
# In a collaboration between the Southern Research Institute and the NIH Chemical Genomics Center, a cell based screen was developed that reliably uses GRP78 as a sensor to identify small molecules as inducers of ERSR. In resting conditions, GRP78 binds proteins and acts as a natural repressor. Once unfolded proteins are present in the ER, GRP78 releases some of the repressors and binds to the unfolded proteins. The release of the repressors executes the ERSR program. Using a human glioma cell line in a miniaturized, luminescent format, a high-throughput screen was developed to identify actuators of the ERSR.
# (1) Soboloff, J. and S. A. Berger (2002). "Sustained ER Ca2+ depletion suppresses protein synthesis and induces activation-enhanced cell death in mast cells." J Biol Chem 277(16): 13812-20.
# NIH Chemical Genomics Center [NCGC]
# NIH Molecular Libraries Probe Centers Network [MLPCN]
# Assay Submitter (PI): Maurizio Grimaldi, Southern Research Institute
# Stable transfected human glioma cell line, U87-MG, are dispensed at density 1000 cells/well into Greiner white solid bottom 1536-well assay plates. Compounds are transferred via Kalypsys pin tool equipped with 1536-pin array (10nl slotted pins, V&P Scientific, San Diego, CA). The assay plates will be incubated for 16 hours and developed by adding appropriate quantities of the Promega Bright Glo reagent. The plates will be incubated at room temperature for 10 minutes prior to being transferred into a ViewLux high-throughput CCD imager (PerkinElmer), wherein end-point measurements of luminescence are acquired.
row,Compound,activation
1,O=C(O)[C@@H]1C[C@@H](C(=O)O)N1,-1.14% (inactive)
2,O=c1ccc2c(OCCCCc3ccccc3)c3ccoc3cc2o1,-2.42% (inactive)
3,CNCCC(Oc1ccccc1C)c1ccccc1 (stereo not given),1.62% (inactive)
4,c1ccc2c(c1)CCC[C@H]2Nc1nc2ccccc2[nH]1,-2.97% (inactive)
5,C1CCc2nnnn2CC1,-3.67% (inactive)
6,C#CCn1c(=O)c2c(ncn2C)n(C)c1=O,-1.71% (inactive)
7,Nn1nnc2ccccc21,-2.18% (inactive)
8,CCCC(=O)NCCc1c2n(c3ccc(OC)cc13)CCCc1ccccc1-2,-3.05% (inactive)
9,COc1cc(/C=C(\C#N)C(=O)Nc2nnc(C(F)(F)F)s2)ccc1OCc1ccc(C(F)(F)F)cc1C(F)(F)F,-1.92% (inactive)
10,CN1C2CC(OC(=O)[C@H](CO)c3ccccc3)CC1C1OC12 (stereo not given in full),-2.85% (inactive)
11,CSc1nc(N)c2ncn([C@@H]3O[C@H](COP(=O)(O)OP(=O)(O)OP(=O)(O)O)[C@@H](O)[C@H]3O)c2n1,-3.49% (inactive)
12,NC1(C(=O)O)CCCCC1,-0.263% (inactive)
13,CCCn1c(=O)c2[nH]c(-c3ccc(OCC(=O)NCCN)cc3)nc2n(CCC)c1=O,-3.05% (inactive)
14,O=C1Cc2c([nH]c3ccc(Br)cc23)-c2ccccc2N1,-0.332% (inactive)
15,CC(N)=NCCCC[C@@H](N)C(=O)O,-0.859% (inactive)
16,O=[N+]([O-])c1ccc(-c2nc(-c3ccc(F)cc3)c(-c3ccncc3)[nH]2)cc1,-2.46% (inactive)
17,NC(N)=NC(N)=Nc1ccccc1,-1.3% (inactive)
18,CCOC(=O)C1=C(C)NC(C)=C(C(=O)OCC)C1c1c(F)c(F)c(F)c(F)c1F,-1.32% (inactive)
19,CNC(=O)[C@H]1O[C@@H](n2cnc3c(NCc4ccc(N)cc4)ncnc32)[C@H](O)[C@@H]1O,-4.43% (inactive)
20,CC(C)(C=O)Cc1cc(C(C)(C)C)c(O)c(C(C)(C)C)c1,3.5% (inactive)

row,Compound,activation
1,Oc1ccccc1O,9.05% (inactive)
2,CCN(CC)CCOC(=O)c1cc(Cl)c(N)cc1OC,-0.914% (inactive)
3,Cc1nc2sccn2c(=O)c1CCN1CCC(=C(c2ccccc2)c2ccc(F)cc2)CC1,0.15% (inactive)
4,COc1ccc(CCN(C)CCc2ccc(OC)c(OC)c2)cc1OC,-0.0032% (inactive)
5,NC(=O)c1ccc2[nH]ccc2c1,-3.6% (inactive)
6,NS(=O)(=O)c1cccc2c1c([N+](=O)[O-])cc1nc(O)c(O)nc12,-1.74% (inactive)
7,CN[C@H](CC(C)C)C(=O)N[C@H]1C(=O)N[C@@H](CC(N)=O)C(=O)N[C@@H]2C(=O)N[C@H]3C(=O)N[C@H](C(=O)N[C@H](C(=O)O)c4cc(O)cc(O)c4-c4cc3ccc4O)[C@H](O)c3ccc(c(Cl)c3)Oc3cc2cc(c3O[C@@H]2O[C@H](CO)[C@@H](O)[C@H](O)[C@@H]2O[C@H]2C[C@](C)(N)[C@H](O)[C@H](C)O2)Oc2ccc(cc2Cl)[C@H]1O,-4.13% (inactive)
8,CO/N=C(\C(=O)N[C@@H]1C(=O)N2C(C(=O)O)=C(CSc3nc(=O)c(O)nn3C)CSC12)c1csc(N)n1 (stereo not given in full),-1.45% (inactive)
9,CC(=O)N[C@H](C(=O)O)C(C)(C)SN=O,-0.774% (inactive)
10,O=C(/C=C/c1ccc(O)cc1)c1ccc(O)cc1O,0.359% (inactive)
11,O=C(O)C1CCNCC1,-4.09% (inactive)
12,COc1cc2c(cc1OC)C1CC(=O)C(CC(C)C)CN1CC2 (stereo not given),-2.73% (inactive)
13,Cn1cnc2c(NCc3ccccc3)nc(NCCO)nc21,-1.03% (inactive)
14,CC(=O)SCC[N+](C)(C)C,-0.99% (inactive)
15,O=C(Nc1cccc(C(=O)Nc2ccc(S(=O)(=O)O)c3cc(S(=O)(=O)O)cc(S(=O)(=O)O)c23)c1)Nc1cccc(C(=O)Nc2ccc(S(=O)(=O)O)c3cc(S(=O)(=O)O)cc(S(=O)(=O)O)c23)c1,0.695% (inactive)
16,C=C(C)C1CC=C(C(=O)O)CC1 (stereo not given),-3.89% (inactive)
17,CNc1ncnc2c1ncn2[C@H]1C[C@H](OP(=O)(O)O)[C@@H](COP(=O)(O)O)O1,-1.89% (inactive)
18,OCC1NCC(O)C(O)C1O (stereo not given),-3.49% (inactive)
19,CN1CCc2cccc3c2C1Cc1ccc(O)c(O)c1-3 (stereo not given),-3.11% (inactive)
20,CC[n+]1c(/C=C/C=C2/N(C)c3ccccc3C2(C)C)sc2ccccc21,-10.4% (inactive)
